{"source": "the supplement of paper PMC12282887", "tested_on": "E. coli BW25113 marRABp lux reporter", "test": "promoter activity interaction Z-score (Lux/OD deviation from empty-vector control); higher = stronger promoter induction by the compound", "procedure": "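E. coli BW25113 (wild type or ΔmarA/ΔsoxS/Δrob) carrying pTU175 luxCDABE promoter reporters was grown in LB in 384-well plates at 37°C with each of 94 compounds at 4 two-fold concentrations, in biological duplicates. Luminescence and OD600 were read every 30 min for 12 h and integrated as AUC over 8 h (0-8 h WT, 1-9 h mutants). Lux AUC was divided by OD AUC; the interaction score is the residual of a Huber robust fit of each promoter against the empty-vector control, then Z-transformed per promoter.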", "note": "± gives the standard deviation of the averaged measurements."}
{"smiles": "CC[C@H]1OC(=O)[C@H](C)[C@@H](O[C@H]2C[C@@](C)(OC)[C@@H](O)[C@H](C)O2)[C@H](C)[C@@H](O[C@@H]2O[C@H](C)C[C@H](N(C)C)[C@H]2O)[C@](C)(OC)C[C@@H](C)C(=O)[C@H](C)[C@@H](O)[C@]1(C)O", "note": "[Clarithromycin]", "values": [{"measurement": "promoter activity interaction Z-score", "setting": "3.7 µg/ml, genetic background: wild type", "value": "2.9 ± 0.24"}, {"measurement": "promoter activity interaction Z-score", "setting": "3.7 µg/ml, genetic background: ΔmarA", "value": "2.02 ± 0.13"}, {"measurement": "promoter activity interaction Z-score", "setting": "3.7 µg/ml, genetic background: Δrob", "value": "1.54 ± 0.29"}, {"measurement": "promoter activity interaction Z-score", "setting": "3.7 µg/ml, genetic background: ΔsoxS", "value": "2.44 ± 1"}, {"measurement": "promoter activity interaction Z-score", "setting": "7.5 µg/ml, genetic background: wild type", "value": "3.84 ± 0.18"}, {"measurement": "promoter activity interaction Z-score", "setting": "7.5 µg/ml, genetic background: ΔmarA", "value": "2.58 ± 0.055"}, {"measurement": "promoter activity interaction Z-score", "setting": "7.5 µg/ml, genetic background: Δrob", "value": "2.57 ± 1.6"}, {"measurement": "promoter activity interaction Z-score", "setting": "7.5 µg/ml, genetic background: ΔsoxS", "value": "4.77 ± 2.4"}, {"measurement": "promoter activity interaction Z-score", "setting": "15 µg/ml, genetic background: wild type", "value": "2.6 ± 3"}, {"measurement": "promoter activity interaction Z-score", "setting": "15 µg/ml, genetic background: ΔmarA", "value": 3.84}, {"measurement": "promoter activity interaction Z-score", "setting": "15 µg/ml, genetic background: Δrob", "value": "4.65 ± 1.9"}, {"measurement": "promoter activity interaction Z-score", "setting": "15 µg/ml, genetic background: ΔsoxS", "value": "7.29 ± 0.54"}]}
{"smiles": "Cn1c(=O)[nH]c2[nH]c(=O)[nH]c2c1=O", "note": "[1-Methyluric acid]", "values": [{"measurement": "promoter activity interaction Z-score", "setting": "11.4 µg/ml, genetic background: wild type", "value": "0.0849 ± 0.054"}, {"measurement": "promoter activity interaction Z-score", "setting": "11.4 µg/ml, genetic background: ΔmarA", "value": "-0.0996 ± 0.1"}, {"measurement": "promoter activity interaction Z-score", "setting": "11.4 µg/ml, genetic background: Δrob", "value": "-0.0237 ± 0.035"}, {"measurement": "promoter activity interaction Z-score", "setting": "11.4 µg/ml, genetic background: ΔsoxS", "value": "-0.145 ± 0.068"}, {"measurement": "promoter activity interaction Z-score", "setting": "22.8 µg/ml, genetic background: wild type", "value": "-0.0689 ± 0.41"}, {"measurement": "promoter activity interaction Z-score", "setting": "22.8 µg/ml, genetic background: ΔmarA", "value": "-0.0515 ± 0.28"}, {"measurement": "promoter activity interaction Z-score", "setting": "22.8 µg/ml, genetic background: Δrob", "value": "-0.217 ± 0.19"}, {"measurement": "promoter activity interaction Z-score", "setting": "22.8 µg/ml, genetic background: ΔsoxS", "value": "-0.242 ± 0.1"}, {"measurement": "promoter activity interaction Z-score", "setting": "45.5 µg/ml, genetic background: wild type", "value": "-0.206 ± 0.59"}, {"measurement": "promoter activity interaction Z-score", "setting": "45.5 µg/ml, genetic background: ΔmarA", "value": "-0.417 ± 0.023"}, {"measurement": "promoter activity interaction Z-score", "setting": "45.5 µg/ml, genetic background: Δrob", "value": "-0.419 ± 0.29"}, {"measurement": "promoter activity interaction Z-score", "setting": "45.5 µg/ml, genetic background: ΔsoxS", "value": "-0.415 ± 0.043"}, {"measurement": "promoter activity interaction Z-score", "setting": "91.1 µg/ml, genetic background: wild type", "value": "-0.367 ± 0.052"}, {"measurement": "promoter activity interaction Z-score", "setting": "91.1 µg/ml, genetic background: ΔmarA", "value": "0.16 ± 0.19"}, {"measurement": "promoter activity interaction Z-score", "setting": "91.1 µg/ml, genetic background: Δrob", "value": "-0.423 ± 0.058"}, {"measurement": "promoter activity interaction Z-score", "setting": "91.1 µg/ml, genetic background: ΔsoxS", "value": "-0.211 ± 0.17"}]}
{"smiles": "COc1ccc(CCN(C)CCCC(C#N)(c2ccc(OC)c(OC)c2)C(C)C)cc1OC", "note": "(centres undefined) [Verapamil]", "values": [{"measurement": "promoter activity interaction Z-score", "setting": "28.4 µg/ml, genetic background: wild type", "value": "0.257 ± 0.13"}, {"measurement": "promoter activity interaction Z-score", "setting": "28.4 µg/ml, genetic background: ΔmarA", "value": "0.21 ± 0.17"}, {"measurement": "promoter activity interaction Z-score", "setting": "28.4 µg/ml, genetic background: Δrob", "value": "0.064 ± 0.21"}, {"measurement": "promoter activity interaction Z-score", "setting": "28.4 µg/ml, genetic background: ΔsoxS", "value": "-0.241 ± 0.54"}, {"measurement": "promoter activity interaction Z-score", "setting": "56.8 µg/ml, genetic background: wild type", "value": "0.22 ± 0.12"}, {"measurement": "promoter activity interaction Z-score", "setting": "56.8 µg/ml, genetic background: ΔmarA", "value": "0.273 ± 0.099"}, {"measurement": "promoter activity interaction Z-score", "setting": "56.8 µg/ml, genetic background: Δrob", "value": "0.311 ± 0.47"}, {"measurement": "promoter activity interaction Z-score", "setting": "56.8 µg/ml, genetic background: ΔsoxS", "value": "0.0416 ± 0.54"}, {"measurement": "promoter activity interaction Z-score", "setting": "113.7 µg/ml, genetic background: wild type", "value": "0.853 ± 0.13"}, {"measurement": "promoter activity interaction Z-score", "setting": "113.7 µg/ml, genetic background: ΔmarA", "value": "0.923 ± 0.54"}, {"measurement": "promoter activity interaction Z-score", "setting": "113.7 µg/ml, genetic background: Δrob", "value": "0.659 ± 0.32"}, {"measurement": "promoter activity interaction Z-score", "setting": "113.7 µg/ml, genetic background: ΔsoxS", "value": "0.193 ± 0.7"}, {"measurement": "promoter activity interaction Z-score", "setting": "227.3 µg/ml, genetic background: wild type", "value": "0.957 ± 0.16"}, {"measurement": "promoter activity interaction Z-score", "setting": "227.3 µg/ml, genetic background: ΔmarA", "value": "1.14 ± 0.38"}, {"measurement": "promoter activity interaction Z-score", "setting": "227.3 µg/ml, genetic background: Δrob", "value": "0.739 ± 0.49"}, {"measurement": "promoter activity interaction Z-score", "setting": "227.3 µg/ml, genetic background: ΔsoxS", "value": "0.385 ± 0.48"}]}
